Measured values as given in the supplement of paper PMC9023506.
Where a name gives a salt, the structure may show the parent alone.

Test system: Danio rerio larvae (5 dpf)
Experiment: activity during period 15 (no stimuli), difference vs DMSO (percentage points (treated minus DMSO)); higher = more of the behaviour than the DMSO vehicle control
Conditions: 10 µM; exposure time: 3 h pre-incubation + 3 h imaging
Procedure: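 5-dpf wild-type zebrafish larvae were imaged in 96-well plates. They were treated with 190 Tocris FDA-approved drugs at 10 µM (1 µl/ml DMSO) for 3 h before and 3 h during imaging at 28.5 °C, 48 larvae per drug. Automated image analysis gave % time moving and optomotor responses. Values are drug group mean minus DMSO vehicle mean (n=844), in percentage points, for 10 behaviours.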

**Q.** How did the “activity during period 15” value turn out when `O=C(O)c1cc(/N=N/c2ccc(S(=O)(=O)Nc3ccccn3)cc2)ccc1O` [Sulfasalazine] was run?
**A.** 15.3

**Q.** How did the “activity during period 15” value turn out when `O=C(NCC1CCCCN1)c1cc(OCC(F)(F)F)ccc1OCC(F)(F)F` (stereo not given) [Flecainide acetate] was run?
**A.** -6.75

**Q.** `CCOC(=O)N1CCC(=C2c3ccc(Cl)cc3CCc3cccnc32)CC1` [Loratidine] was tested. Which “activity during period 15” value did it give?
**A.** -25

**Q.** `Nc1ncn([C@H]2C[C@H](O)[C@@H](CO)O2)c(=O)n1` [Decitabine] was tested. Which “activity during period 15” value did it give?
**A.** 1.76

**Q.** `CN(C)CCC[C@@]1(c2ccc(F)cc2)OCc2cc(C#N)ccc21` [Escitalopram oxalate] was tested. Which “activity during period 15” value did it give?
**A.** -18.3

**Q.** Which “activity during period 15” value does the source give for `CC(=O)S[C@@H]1CC2=CC(=O)CC[C@]2(C)[C@H]2CC[C@@]3(C)[C@@H](CC[C@@]34CCC(=O)O4)[C@H]12` [Spironolactone] here?
**A.** -1.27

**Q.** For `O=C(O)CCCc1ccccc1` [Sodium 4-Phenylbutyrate], which “activity during period 15” value is on record?
**A.** 0.951

**Q.** How did the “activity during period 15” value turn out when `NC(=O)OCC(COC(N)=O)c1ccccc1` [Felbamate] was run?
**A.** 0.376

**Q.** How did the “activity during period 15” value turn out when `CCOc1cc(CC(=O)N[C@@H](CC(C)C)c2ccccc2N2CCCCC2)ccc1C(=O)O` [Repaglinide] was run?
**A.** -1.47

**Q.** How did the “activity during period 15” value turn out when `CCOc1nc2cccc(C(=O)O)c2n1Cc1ccc(-c2ccccc2-c2nnn[nH]2)cc1` [Candesartan] was run?
**A.** -1.51

**Q.** `Nc1ncn([C@@H]2O[C@H](CO)[C@@H](O)[C@H]2O)c(=O)n1` [5-Azacytidine] was tested. Which “activity during period 15” value did it give?
**A.** 1.42

**Q.** With `Nc1nc(Cl)nc2c1ncn2[C@@H]1O[C@H](CO)[C@@H](O)[C@@H]1F` [Clofarabine] as the compound, how does the “activity during period 15” value read?
**A.** -4.3

**Q.** `C[C@H](Cc1cc2c(c(C(N)=O)c1)N(CCCO)CC2)NCCOc1ccccc1OCC(F)(F)F` [Silodosin] was tested. Which “activity during period 15” value did it give?
**A.** -7.59

**Q.** `O=C1CCc2cc(OCCCCc3nnnn3C3CCCCC3)ccc2N1` [Cilostazol] was tested. Which “activity during period 15” value did it give?
**A.** 3.03

**Q.** Which “activity during period 15” value does the source give for `CCOC(=O)c1ncn2c1CN(C)C(=O)c1cc(F)ccc1-2` [Flumazenil] here?
**A.** 11.9

**Q.** With `CC(C)CN(C[C@@H](O)[C@H](Cc1ccccc1)NC(=O)O[C@H]1CO[C@H]2OCC[C@H]21)S(=O)(=O)c1ccc(N)cc1` [Darunavir] as the compound, how does the “activity during period 15” value read?
**A.** 11.1

**Q.** For `CNS(=O)(=O)Cc1ccc2[nH]cc(CCN(C)C)c2c1` [Sumatriptan succinate], which “activity during period 15” value is on record?
**A.** 3.89

**Q.** With `Cc1ccc(-c2cc(C(F)(F)F)nn2-c2ccc(S(N)(=O)=O)cc2)cc1` [Celecoxib] as the compound, how does the “activity during period 15” value read?
**A.** 3.28

**Q.** How did the “activity during period 15” value turn out when `CN1CCC[C@@H]1CCO[C@](C)(c1ccccc1)c1ccc(Cl)cc1` [Clemastine fumarate] was run?
**A.** 5.26

**Q.** With `CCN(CC)CCNC(=O)c1c(C)[nH]c(/C=C2\C(=O)Nc3ccc(F)cc32)c1C` [Sunitinib malate] as the compound, how does the “activity during period 15” value read?
**A.** -14.6

**Q.** For `C/C(O)=C(\C#N)C(=O)Nc1ccc(C(F)(F)F)cc1` [Teriflunomide], which “activity during period 15” value is on record?
**A.** 10.3

**Q.** With `Cc1ccsc1C(=CCCN1CCC[C@@H](C(=O)O)C1)c1sccc1C` [Tiagabine hydrochloride] as the compound, how does the “activity during period 15” value read?
**A.** 10.4

**Q.** `CN1CC[C@@H](NC(=O)Nc2ccc(C#N)cc2)C[C@@H]1c1nc2ccccc2[nH]1` was tested. Which “activity during period 15” value did it give?
**A.** -0.815

**Q.** `CCCCc1nc(Cl)c(CO)n1Cc1ccc(-c2ccccc2-c2nnn[nH]2)cc1` [Losartan potassium] was tested. Which “activity during period 15” value did it give?
**A.** 3.67

**Q.** Which “activity during period 15” value does the source give for `CCC(C)(C)C(=O)O[C@H]1C[C@@H](C)C=C2C=C[C@H](C)[C@H](CC[C@@H]3C[C@@H](O)CC(=O)O3)[C@H]21` [Simvastatin] here?
**A.** -3.71

**Q.** Which “activity during period 15” value does the source give for `COc1cc2nccc(Oc3ccc(NC(=O)C4(C(=O)Nc5ccc(F)cc5)CC4)cc3)c2cc1OC` here?
**A.** 16.2

**Q.** How did the “activity during period 15” value turn out when `CN(CCOc1ccc(NS(C)(=O)=O)cc1)CCc1ccc(NS(C)(=O)=O)cc1` [Dofetilide] was run?
**A.** -9.09

**Q.** With `CO[C@H]1/C=C/O[C@@]2(C)Oc3c(C)c(O)c4c(O)c(c5c(nc6cc(C)ccn65)c4c3C2=O)NC(=O)/C(C)=C\C=C\[C@H](C)[C@H](O)[C@@H](C)[C@@H](O)[C@@H](C)[C@H](OC(C)=O)[C@@H]1C` [Rifaximin] as the compound, how does the “activity during period 15” value read?
**A.** -11.6

**Q.** `O=c1[nH]c(=O)n([C@H]2C[C@H](O)[C@@H](CO)O2)cc1C(F)(F)F` [Trifluorothymidine] was tested. Which “activity during period 15” value did it give?
**A.** -1.33

**Q.** With `CC1CNc2c(cccc2S(=O)(=O)N[C@@H](CCCNC(=N)N)C(=O)N2CC[C@@H](C)C[C@@H]2C(=O)O)C1` (stereo not given in full) [Argatroban] as the compound, how does the “activity during period 15” value read?
**A.** -2.33

**Q.** How did the “activity during period 15” value turn out when `NS(=O)(=O)c1cc(C(=O)O)c(NCc2ccco2)cc1Cl` [Furosemide] was run?
**A.** 9.33

**Q.** With `CN1CC2c3ccccc3Oc3ccc(Cl)cc3C2C1` (stereo not given) [Asenapine maleate] as the compound, how does the “activity during period 15” value read?
**A.** 40.8

**Q.** For `C[C@H]1O[C@H](O[C@H]2[C@H](O)[C@@H](O)[C@@H](O[C@H]3[C@H](O)[C@@H](O)C(O)O[C@@H]3CO)O[C@@H]2CO)[C@H](O)[C@@H](O)[C@@H]1N[C@H]1C=C(CO)[C@@H](O)[C@H](O)[C@H]1O` (stereo not given in full) [Acarbose], which “activity during period 15” value is on record?
**A.** 1.42

**Q.** For `C[C@H]1C[C@@H]2[C@H]([C@@H](O)C[C@@]3(C)[C@H]2CC[C@]3(O)C(=O)CO)[C@@]2(C)C=CC(=O)C=C12` [Methylprednisolone], which “activity during period 15” value is on record?
**A.** -4.72

**Q.** For `C[C@@H](O[C@H]1OCCN(Cc2n[nH]c(=O)[nH]2)[C@H]1c1ccc(F)cc1)c1cc(C(F)(F)F)cc(C(F)(F)F)c1` [Aprepitant], which “activity during period 15” value is on record?
**A.** -7.86

**Q.** Which “activity during period 15” value does the source give for `CCCN(CCC)S(=O)(=O)c1ccc(C(=O)O)cc1` [Probenecid] here?
**A.** -4.09

**Q.** With `Cn1cnc([N+](=O)[O-])c1Sc1ncnc2[nH]cnc12` [Azathioprine] as the compound, how does the “activity during period 15” value read?
**A.** 8.85

**Q.** `COc1cc(Nc2c(C#N)cnc3cc(OCCCN4CCN(C)CC4)c(OC)cc23)c(Cl)cc1Cl` [Bosutinib] was tested. Which “activity during period 15” value did it give?
**A.** -11.7

**Q.** How did the “activity during period 15” value turn out when `Nc1nc2c(ncn2COCCO)c(=O)[nH]1` [Acyclovir] was run?
**A.** -4.38

**Q.** For `CCCN(CCc1cccs1)[C@H]1CCc2c(O)cccc2C1` [Rotigotine hydrochloride], which “activity during period 15” value is on record?
**A.** -35.4
